Test results published in PubChem BioAssay AID1159580 (chemical genetic matrix, 2015).
Values joined by “and” are separate entries in the source; they are usually repeats but may differ in a detail not shown here. Equal entries are not always repeated. Screen size: about 5,500 compounds; about 2,000 (36%) were called active. Inconclusive results (about 18%) are left out. Cut-off read from the data, not from the text of the source: active = normalized growth mostly below about 0.91 (no sharp cut-off); inconclusive = no clear call, values can overlap the other calls; inactive = mostly above about 0.92. The list shows a part of the results.

Test: chemical genetic growth profiling, strain panel (AID 1159580);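 note: tested at 20 µM; growth read once vehicle control cultures reached saturation at 30 °C; 1 = growth at the plate median or of vehicle wells; lower values mean less growth of the strain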
Settings: growth OD

Measured: normalized growth

CN1CCC(=C2c3ccccc3CC(=O)c3sccc32)CC1
inactive: S. cerevisiae deletion strains, locus YKL009W, strain mrt4, hits give low values 1.02 | S. cerevisiae deletion strains, locus YKL068W, hits give low values 1.02 | S. cerevisiae deletion strains, locus YKL085W, strain MDH1 (second series), hits give low values 1.01 | S. cerevisiae deletion strains, locus YKL085W, strain MDH1, hits give low values 1.01 | S. cerevisiae deletion strains, locus YKL160W, strain elf1, hits give low values 0.987 | S. cerevisiae deletion strains, locus YKL190W, strain CNB1, hits give low values 1.01 | S. cerevisiae deletion strains, locus YKR001C, strain vps1, hits give low values 1.01 | S. cerevisiae deletion strains, locus YKR026C, strain gcn3, hits give low values 0.981 | S. cerevisiae deletion strains, locus YKR091W, strain srl3, hits give low values 0.979 | S. cerevisiae deletion strains, locus YLL001W, strain dnm1, hits give low values 0.935 | S. cerevisiae deletion strains, locus YLL026W, hits give low values 0.963 | S. cerevisiae deletion strains, locus YLL041C, strain sdh2, hits give low values 0.986 | S. cerevisiae deletion strains, locus YLR027C, strain aat2, hits give low values 0.973 | S. cerevisiae deletion strains, locus YLR039C, strain RIC1, hits give low values 0.996 | S. cerevisiae deletion strains, locus YLR058C, strain SHM2, hits give low values 1 | S. cerevisiae deletion strains, locus YLR102C, strain apc9, hits give low values 1.01 | S. cerevisiae deletion strains, locus YLR113W, strain HOG1, hits give low values 1.02 | S. cerevisiae deletion strains, locus YLR221C, strain rsa3, hits give low values 1.04 | S. cerevisiae deletion strains, locus YLR258W, strain gsy2, hits give low values 1.01 | S. cerevisiae deletion strains, locus YLR262C, strain YPT6 (second series), hits give low values 0.956 | S. cerevisiae deletion strains, locus YLR262C, strain YPT6, hits give low values 1 | S. cerevisiae deletion strains, locus YLR268W, strain sec22, hits give low values 1.03 | S. cerevisiae deletion strains, locus YLR320W, strain mms22, hits give low values 1.02 | S. cerevisiae deletion strains, locus YLR330W, strain CHS5, hits give low values 1 | S. cerevisiae deletion strains, locus YLR342W, strain FKS1 (second series), hits give low values 0.991 | S. cerevisiae deletion strains, locus YLR342W, strain FKS1, hits give low values 0.967 | S. cerevisiae deletion strains, locus YLR357W, strain rsc2, hits give low values 0.969 | S. cerevisiae deletion strains, locus YLR370C, strain arc18, hits give low values 0.971 | S. cerevisiae deletion strains, locus YLR371W, strain rom2, hits give low values 1.01 | S. cerevisiae deletion strains, locus YLR384C, strain iki3, hits give low values 0.974 | S. cerevisiae deletion strains, locus YLR418C, strain cdc73, hits give low values 0.976 | S. cerevisiae deletion strains, locus YML016C, strain PPZ1, hits give low values 1.01 | S. cerevisiae deletion strains, locus YML032C, strain rad52, hits give low values 1.02 | S. cerevisiae deletion strains, locus YML120C, strain ndi1, hits give low values 0.965 | S. cerevisiae deletion strains, locus YML124C, strain tub3, hits give low values 1.01 | S. cerevisiae deletion strains, locus YMR058W, strain fet3, hits give low values 0.979 | S. cerevisiae deletion strains, locus YMR078C, strain ctf18, hits give low values 1 | S. cerevisiae deletion strains, locus YMR125W, strain sto1, hits give low values 0.955 | S. cerevisiae deletion strains, locus YMR129W, hits give low values 0.981 | S. cerevisiae deletion strains, locus YMR205C, strain PFK2, hits give low values 0.987 | S. cerevisiae deletion strains, locus YMR223W, strain ubp8, hits give low values 0.993 | S. cerevisiae deletion strains, locus YMR231W, strain pep5, hits give low values 0.974 | S. cerevisiae deletion strains, locus YMR263W, strain SAP30, hits give low values 1.02 | S. cerevisiae deletion strains, locus YMR307W, strain GAS1, hits give low values 0.971 | S. cerevisiae deletion strains, locus YNL067W, strain RPL9B, hits give low values 1.02 | S. cerevisiae deletion strains, locus YNL071W, strain lat1, hits give low values 0.987 | S. cerevisiae deletion strains, locus YNL128W, strain TEP1, hits give low values 1.01 and 0.992 | S. cerevisiae deletion strains, locus YNL153C, strain GIM3, hits give low values 1.02 and 0.986 | S. cerevisiae deletion strains, locus YNL175C, strain NOP13, hits give low values 0.996 | S. cerevisiae deletion strains, locus YNL183C, strain NPR1, hits give low values 0.991 | S. cerevisiae deletion strains, locus YNL197C, strain WHI3, hits give low values 0.995 | S. cerevisiae deletion strains, locus YNL209W, strain ssb2, hits give low values 0.988 | S. cerevisiae deletion strains, locus YNL224C, strain SQS1, hits give low values 1.02 | S. cerevisiae deletion strains, locus YNL233W, strain BNI4, hits give low values 1.01 | S. cerevisiae deletion strains, locus YNL248C, strain rpa49, hits give low values 0.983 | S. cerevisiae deletion strains, locus YNL250W, strain rad50, hits give low values 1.01 | S. cerevisiae deletion strains, locus YNL271C, strain bni1, hits give low values 1.02 | S. cerevisiae deletion strains, locus YNL298W, strain CLA4, hits give low values 1.01 | S. cerevisiae deletion strains, locus YNL307C, strain MCK1, hits give low values 1 | S. cerevisiae deletion strains, locus YNL322C, strain KRE1 (second series), hits give low values 0.975 | S. cerevisiae deletion strains, locus YNL322C, strain KRE1, hits give low values 1.01 and 0.991 | S. cerevisiae deletion strains, locus YNR049C, strain mso1, hits give low values 0.994 | S. cerevisiae deletion strains, locus YNR052C, strain pop2, hits give low values 1.01 | S. cerevisiae deletion strains, locus YOL006C, strain TOP1, hits give low values 1.05 | S. cerevisiae deletion strains, locus YOL012C, strain htz1 1.02 | S. cerevisiae deletion strains, locus YOL147C, strain pex11, hits give low values 1 | S. cerevisiae deletion strains, locus YOR001W, strain rrp6, hits give low values 0.95 | S. cerevisiae deletion strains, locus YOR061W, strain CKA2, hits give low values 1.01 | S. cerevisiae deletion strains, locus YOR069W, strain VPS5, hits give low values 0.999 | S. cerevisiae deletion strains, locus YOR070C, strain gyp1, hits give low values 0.999 | S. cerevisiae deletion strains, locus YOR080W, strain dia2, hits give low values 0.967 | S. cerevisiae deletion strains, locus YOR083W, strain WHI5 (second series), hits give low values 1.01 | S. cerevisiae deletion strains, locus YOR083W, strain WHI5, hits give low values 0.962 | S. cerevisiae deletion strains, locus YOR106W, strain vam3, hits give low values 0.956 | S. cerevisiae deletion strains, locus YOR136W, strain idh2, hits give low values 1 | S. cerevisiae deletion strains, locus YOR144C, strain elg1, hits give low values 1 | S. cerevisiae deletion strains, locus YOR184W, strain ser1, hits give low values 0.989 | S. cerevisiae deletion strains, locus YOR231W, strain MKK1, hits give low values 1.02 | S. cerevisiae deletion strains, locus YOR265W, strain rbl2, hits give low values 0.988 | S. cerevisiae deletion strains, locus YOR270C, strain vph1, hits give low values 0.98 | S. cerevisiae deletion strains, locus YOR290C, strain snf2, hits give low values 1 | S. cerevisiae deletion strains, locus YOR316C, strain cot1, hits give low values 1.01 | S. cerevisiae deletion strains, locus YPL051W, strain arl3, hits give low values 0.991 | S. cerevisiae deletion strains, locus YPL055C, strain LGE1, hits give low values 1.01 | S. cerevisiae deletion strains, locus YPL078C, strain atp4, hits give low values 0.923 | S. cerevisiae deletion strains, locus YPL106C, strain sse1, hits give low values 0.979 | S. cerevisiae deletion strains, locus YPL240C, strain hsp82, hits give low values 0.99 | S. cerevisiae deletion strains, locus YPL241C, strain CIN2, hits give low values 1 | S. cerevisiae deletion strains, locus YPL256C, strain CLN2, hits give low values 1.04 | S. cerevisiae deletion strains, locus YPR119W, strain clb2, hits give low values 1.01 | S. cerevisiae deletion strains, locus YPR141C, strain kar3, hits give low values 1.01 | S. cerevisiae deletion strains, locus YPR163C, strain tif3, hits give low values 1.02 | S. cerevisiae deletion strains, locus YPR167C, strain met16, hits give low values 1 | S. cerevisiae deletion strains, strain wtn01, hits give low values 1.01 | S. cerevisiae strains, strain wild type, hits give low values 1.01
